Results as given in PubChem BioAssay (NCI).
The panel holds about 83,000 compounds, 20% with a hit somewhere; the sample as a whole holds those more often.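 Step 1: grow cells in 96-well plates. Step 2: add test compound at a single concentration. Step 3: incubate 48 h. Step 4: record percent growth.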 Active and inactive are the calls of the source. Rule for the calls: active = growth percent below 10; inactive = the rest.

Tested on: HL-60(TB) leukemia
Assay: NCI-60 one-dose screen, 48 h (100 = growth as untreated, 0 = no growth, -100 = all killed)
Conditions: 10 µM unless noted

| Compound | growth |
| --- | --- |
| CNC(=O)c1cccnc1 | 99.5% (inactive) |
| C/C(=N/N=C(N)N)c1ccc(N)cc1 | 60.1% (inactive) |
| COc1ccc(/C=C(/C(=O)n2cnnn2)c2cc(OC)c(OC)c(OC)c2)cc1 | 4.64% (active) |
| O=C1/C=C/[C@@H](O)[C@@H]2C[C@@H](O)C[C@H]2/C=C/CCC[C@@H](O)CCO1 | 123% (inactive) |
| CN(C)c1ccc2cc(-c3ccc(Cl)c(Cl)c3)c(N)nc2c1 | 10.5% (inactive) |
| CCN(CC)CCSCCCNc1c(C)cnc2cc(Cl)ccc12 | 69.1% (inactive) |
| Nc1nc(N)c2c(ccc3c2ccn3Cc2cccc([N+](=O)[O-])c2)n1 | 8.38% (active) |
| Fc1cc2[nH]ncc2c2c3c(c(-c4cn[nH]c4)nc12)CCCC3 | -13.2% (active) |
| CCCCCCCCCCCC1N=C(N)N=C(N)N1c1cccc(Br)c1 (stereo unspecified) | -53% (active) |
| COc1cc(NC(C)CN(CC(C)C)C(C)C)c2ncccc2c1 (stereo unspecified) | 101% (inactive) |
| Cc1nc(-c2ccccc2)cc2c(O)c(C(=O)NN)[nH]c(=O)c12 | 126% (inactive) |
| COC(=O)C[C@@H]1CC=CC(=O)/C1=C(O)/C=C/c1ccccc1 | -10.7% (active) |
| CCNCCNc1cc(-c2cccc(C(F)(F)F)c2)c(C#N)c2nc3ccccc3n12 | -58.7% (active) |
| COc1cc(NCCC2CCCCN2)c2ncccc2c1OC (stereo unspecified) | 0.805% (active) |
| COc1cc(C2C3=C(COC3=O)Nc3cc4c(cc32)CCC4)cc2c1OCO2 (stereo unspecified) | 10.4% (inactive) |
| CCOC(=O)C1=C(CSC(=S)N(C2CCCCC2)C2CCCCC2)N(C)C(=O)NC1c1ccccc1 (stereo unspecified) | 15.3% (inactive) |
